According to PubChem BioAssay AID1159580 (chemical genetic matrix, 2015):
Hit rate of the full screen: of about 5,500 compounds, about 2,000 (36%) were called active. Inconclusive results (about 18%) are left out. Cut-off read from the data, not from the text of the source: active = normalized growth mostly below about 0.91 (no sharp cut-off); inconclusive = no clear call, values can overlap the other calls; inactive = mostly above about 0.92. Some of the results follow.

Test: chemical genetic growth profiling, strain panel (AID 1159580);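 note: tested at 20 µM; growth read once vehicle control cultures reached saturation at 30 °C; 1 = growth at the plate median or of vehicle wells; lower values mean less growth of the strain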
Conditions: growth OD
[1] = S. cerevisiae deletion strains, locus YDL101C, strain DUN1, stronger effect = lower value
[2] = S. cerevisiae deletion strains, locus YHR030C, strain SLT2, stronger effect = lower value

Measured: normalized growth

N#Cc1sccc1Br
inactive: S. cerevisiae deletion strains, locus YAL013W, strain DEP1, stronger effect = lower value 0.995 | S. cerevisiae deletion strains, locus YBR229C, strain ROT2, stronger effect = lower value 0.982 | S. cerevisiae deletion strains, locus YCL061C, strain MRC1, stronger effect = lower value 1.02 | [1] 0.967 | S. cerevisiae deletion strains, locus YDL134C, strain PPH21, stronger effect = lower value 0.993 | S. cerevisiae deletion strains, locus YDR150W, strain NUM1, stronger effect = lower value 1.06 | S. cerevisiae deletion strains, locus YEL061C, strain CIN8, stronger effect = lower value 1 | S. cerevisiae deletion strains, locus YGR078C, strain PAC10, stronger effect = lower value 0.999 | [2] 0.961 | S. cerevisiae deletion strains, locus YHR087W, strain rtc3, stronger effect = lower value 0.986 | S. cerevisiae deletion strains, locus YJR043C, strain POL32, stronger effect = lower value 1.01 | S. cerevisiae deletion strains, locus YJR075W, strain HOC1, stronger effect = lower value 1.03 | S. cerevisiae deletion strains, locus YLR039C, strain RIC1, stronger effect = lower value 1 | S. cerevisiae deletion strains, locus YLR058C, strain SHM2 (second series), stronger effect = lower value 0.991 | S. cerevisiae deletion strains, locus YLR085C, strain ARP6, stronger effect = lower value 1.1 | S. cerevisiae deletion strains, locus YLR262C, strain YPT6, stronger effect = lower value 1 | S. cerevisiae deletion strains, locus YML094W, strain GIM5, stronger effect = lower value 0.982 | S. cerevisiae deletion strains, locus YMR219W, strain ESC1, stronger effect = lower value 0.991 | S. cerevisiae deletion strains, locus YMR263W, strain SAP30, stronger effect = lower value 1.04 | S. cerevisiae deletion strains, locus YNL153C, strain GIM3, stronger effect = lower value 1.02 | S. cerevisiae deletion strains, locus YNL298W, strain CLA4 (second series), stronger effect = lower value 1.04 | S. cerevisiae deletion strains, locus YNL322C, strain KRE1, stronger effect = lower value 0.997 | S. cerevisiae deletion strains, locus YNR030W, strain Alg12, stronger effect = lower value 1 | S. cerevisiae deletion strains, locus YPL055C, strain LGE1, stronger effect = lower value 1.02 | S. cerevisiae deletion strains, locus YPR135W, strain CTF4, stronger effect = lower value 1.04 | S. cerevisiae strains, strain wild type, stronger effect = lower value 0.99
active: S. cerevisiae deletion strains, locus YPL241C, strain CIN2, stronger effect = lower value 1.32 [resistant]

O=C(Nc1cccnc1)c1cc2c(s1)-c1ccccc1CC2
inactive: S. cerevisiae deletion strains, locus YAR019C, strain CDC15, stronger effect = lower value 0.925 | S. cerevisiae deletion strains, locus YBL105C, strain PKC1, stronger effect = lower value 0.93 | S. cerevisiae deletion strains, locus YBR135W, strain CKS1, stronger effect = lower value 0.919 | S. cerevisiae deletion strains, locus YBR136W, strain MEC1, stronger effect = lower value 0.926 | S. cerevisiae deletion strains, locus YBR160W, strain CDC28, stronger effect = lower value 0.93 | S. cerevisiae deletion strains, locus YDL017W, strain CDC7, stronger effect = lower value 0.937 | S. cerevisiae deletion strains, locus YDL028C, strain MPS1, stronger effect = lower value 0.921 | [1] 0.932 | S. cerevisiae deletion strains, locus YDL108W, strain KIN28, stronger effect = lower value 0.924 | S. cerevisiae deletion strains, locus YDL132W, strain cdc53, stronger effect = lower value 0.903 | S. cerevisiae deletion strains, locus YDL214C, strain PRR2, stronger effect = lower value 0.745 | S. cerevisiae deletion strains, locus YDR052C, strain DBF4, stronger effect = lower value 0.919 | S. cerevisiae deletion strains, locus YDR054C, strain cdc34, stronger effect = lower value 0.9 | S. cerevisiae deletion strains, locus YDR226W, strain ADK1, stronger effect = lower value 0.911 | S. cerevisiae deletion strains, locus YFL009W, strain cdc4, stronger effect = lower value 0.915 | S. cerevisiae deletion strains, locus YFL029C, strain CAK1, stronger effect = lower value 0.912 | S. cerevisiae deletion strains, locus YFR003C, strain YPI1, stronger effect = lower value 0.928 | S. cerevisiae deletion strains, locus YFR019W, strain FAB1, stronger effect = lower value 0.91 | S. cerevisiae deletion strains, locus YFR028C, strain CDC14, stronger effect = lower value 0.918 | S. cerevisiae deletion strains, locus YGR092W, strain DBF2, stronger effect = lower value 0.524 | S. cerevisiae deletion strains, locus YHR205W, strain SCH9, stronger effect = lower value 0.755 | S. cerevisiae deletion strains, locus YIL147C, strain SLN1, stronger effect = lower value 0.919 | S. cerevisiae deletion strains, locus YJL128C, strain PBS2, stronger effect = lower value 0.946 | S. cerevisiae deletion strains, locus YJL157C, strain FAR1, stronger effect = lower value 0.73 | S. cerevisiae deletion strains, locus YJR016C, strain ILV3, stronger effect = lower value 0.92 | S. cerevisiae deletion strains, locus YJR066W, strain TOR1 (second series), stronger effect = lower value 0.694 | S. cerevisiae deletion strains, locus YJR066W, strain TOR1, stronger effect = lower value 0.532 | S. cerevisiae deletion strains, locus YKL048C, strain ELM1, stronger effect = lower value 0.823 | S. cerevisiae deletion strains, locus YKL067W, strain YNK1, stronger effect = lower value 0.736 | S. cerevisiae deletion strains, locus YKL101W, strain HSL1, stronger effect = lower value 0.811 | S. cerevisiae deletion strains, locus YKL193C, strain SDS22, stronger effect = lower value 0.918 | S. cerevisiae deletion strains, locus YLR133W, strain CKI1, stronger effect = lower value 0.808 | S. cerevisiae deletion strains, locus YLR403W, strain SFP1, stronger effect = lower value 0.663 | S. cerevisiae deletion strains, locus YMR001C, strain CDC5, stronger effect = lower value 0.918 | S. cerevisiae deletion strains, locus YMR205C, strain PFK2 (second series), stronger effect = lower value 0.767 | S. cerevisiae deletion strains, locus YMR277W, strain FCP1, stronger effect = lower value 0.918 | S. cerevisiae deletion strains, locus YNL006W, strain LST8, stronger effect = lower value 0.93 | S. cerevisiae deletion strains, locus YNL020C, strain ARK1, stronger effect = lower value 0.802 | S. cerevisiae deletion strains, locus YNL161W, strain CBK1, stronger effect = lower value 0.924 | S. cerevisiae deletion strains, locus YNL207W, strain RIO2, stronger effect = lower value 0.903 | S. cerevisiae deletion strains, locus YNL222W, strain SSU72, stronger effect = lower value 0.917 | S. cerevisiae deletion strains, locus YNL307C, strain MCK1 (second series), stronger effect = lower value 0.757 | S. cerevisiae deletion strains, locus YOL078W, strain AVO1, stronger effect = lower value 0.918 | S. cerevisiae deletion strains, locus YOL136C, strain PFK27, stronger effect = lower value 0.725 | S. cerevisiae deletion strains, locus YOR061W, strain CKA2, stronger effect = lower value 0.806 | S. cerevisiae deletion strains, locus YOR329C, strain SCD5, stronger effect = lower value 0.924 | S. cerevisiae deletion strains, locus YPL209C, strain IPL1, stronger effect = lower value 0.932 | S. cerevisiae deletion strains, locus YPR025C, strain CCL1, stronger effect = lower value 0.922 | S. cerevisiae deletion strains, locus YPR106W, strain ISR1, stronger effect = lower value 0.926 | S. cerevisiae deletion strains, locus YPR111W, strain DBF20, stronger effect = lower value 0.915 | S. cerevisiae deletion strains, strain NNK1, stronger effect = lower value 0.912 | S. cerevisiae deletion strains, strain TSCII, stronger effect = lower value 0.915
active: S. cerevisiae deletion strains, locus YDR477W, strain SNF1, stronger effect = lower value 0.666 | S. cerevisiae deletion strains, locus YER123W, strain YCK3, stronger effect = lower value 0.592 | S. cerevisiae deletion strains, locus YER133W, strain GLC7, stronger effect = lower value 0.548 | S. cerevisiae deletion strains, locus YGR040W, strain KSS1, stronger effect = lower value 0.614 | S. cerevisiae deletion strains, locus YGR052W, strain FMP48, stronger effect = lower value 0.602 | [2] 0.477 | S. cerevisiae deletion strains, locus YHR079C, strain IRE1, stronger effect = lower value 0.495 | S. cerevisiae deletion strains, locus YHR082C, strain KSP1, stronger effect = lower value 0.583 | S. cerevisiae deletion strains, locus YJL095W, strain BCK1, stronger effect = lower value 0.482 | S. cerevisiae deletion strains, locus YKL203C, strain TOR2, stronger effect = lower value 0.59 | S. cerevisiae deletion strains, locus YLR113W, strain HOG1, stronger effect = lower value 0.394 | S. cerevisiae deletion strains, locus YML070W, strain DAK1, stronger effect = lower value 0.679 | S. cerevisiae deletion strains, locus YNL183C, strain NPR1, stronger effect = lower value 0.455 | S. cerevisiae deletion strains, locus YOR119C, strain RIO1, stronger effect = lower value 0.636 | S. cerevisiae deletion strains, locus YOR231W, strain MKK1, stronger effect = lower value 0.515 | S. cerevisiae deletion strains, locus YPL031C, strain PHO85, stronger effect = lower value 0.574 | S. cerevisiae deletion strains, locus YPL153C, strain RAD53, stronger effect = lower value 0.529 | S. cerevisiae deletion strains, locus YPL204W, strain HRR25, stronger effect = lower value 0.522 | S. cerevisiae deletion strains, locus YPL256C, strain CLN2, stronger effect = lower value 0.476
